High-throughput results: PubChem BioAssay, NMMLSC
RGS16-Gao HTS: RGS16-Galphao interaction regulator (human); O15492+P09471; bead-based flow cytometry RGS16-Galphao binding, fluorescence; actives lie on both sides; binding response (% of control), % at 10 µM; 220,000 tested, 0.38% active;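 also: Galphao activated by GDP with aluminum fluoride before binding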
RGS4-Gao reg: modulates binding of RGS4 to human Galphao; P09471; Multiplexed bead flow cytometry; actives lie on both sides; binding response (% of control), % at 10 µM; 220,000 tested, 0.33% active; in the data active = binding response below about 49% or above about 150%; inactive = in between;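 also: fluorescent Galphao activated with aluminum fluoride binding bead-coupled RGS4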
Target sequence (P09471 whole entry, looked up): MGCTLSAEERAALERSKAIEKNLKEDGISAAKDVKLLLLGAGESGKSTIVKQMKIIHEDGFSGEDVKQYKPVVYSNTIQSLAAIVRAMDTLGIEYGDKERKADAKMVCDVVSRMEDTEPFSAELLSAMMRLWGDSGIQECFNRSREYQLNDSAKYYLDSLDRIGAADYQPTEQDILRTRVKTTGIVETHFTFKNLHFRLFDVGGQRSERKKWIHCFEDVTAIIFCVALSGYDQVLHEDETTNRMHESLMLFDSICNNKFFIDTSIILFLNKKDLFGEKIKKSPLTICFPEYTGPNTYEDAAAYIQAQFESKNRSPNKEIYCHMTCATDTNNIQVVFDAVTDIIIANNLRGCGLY
RGS8-Gao: regulators of human RGS8-Galphao interaction; AID 1423; P09471; response (percent of control binding), % at 10 µM; 220,000 tested, 0.34% active; multiplexed bead flow cytometry, RGS8-Galphao binding; actives lie on both sides; in the data active = response below about 60% or above about 140%; inactive = in between;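 also: Galphao activated as the GDP aluminium fluoride complex binding bead-coupled RGS8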
RGS7-Gao reg: modulates binding of RGS7 to human Galphao. P09471. Multiplexed bead flow cytometry; actives lie on both sides. 220,000 tested, 0.35% active. binding response (% of control), % at 10 µM; in the data active = binding response below about 49% or above about 150%; inconclusive = no clear call, values can overlap the other calls; inactive = in between;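 also: fluorescent Galphao held in activated GDP-AlF4 state binding bead-coupled RGS7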
Avidin bead fluor: avidin bead compound fluorescence profile; 220,000 tested, 0.38% active; Avidin beads, compound fluorescence 488/530 nm, flow cytometry; active compounds read high; fluorescence (KMESF) at 10 µM; in the data active = fluorescence above about 47
GSH fluor: compound fluoresces at 488/530 nm on GSH beads; fluorescence (KMESF) at 10 µM; 190,000 tested, 0.25% active; AID 1776; GSH beads flow cytometry, compound fluorescence 488/530 nm; active compounds read high; in the data active = fluorescence above about 89;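 also: glutathione beads carrying GST-tagged Bcl family fusion proteins plus one bare bead set; values are compound well signal with DMSO vehicle wells as background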
RGS-Gao: RGS4-Galphao interaction regulator (human); shares compounds with RGS16-Gao HTS; multiplexed bead flow cytometry, RGS–Galpha-o binding; RGS4–Galpha-o binding response, % at 10 µM; 1,600 tested, 99% active; AID 1504;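 also: fluorescently labeled Galpha-o bound to GDP with aluminium fluoride binding biotinylated RGS beads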
Avidin counter: biotin-avidin bead binding disruption counter-screen. shares compounds with RGS16-Gao HTS. streptavidin beads, fluorescein-biotin binding, flow cytometry. 1,700 tested, under 10 active. inhibition, % at 10 µM. AID 1783;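 active = inhibition above 50%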;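 also: median green fluorescence of gated singlet beads compared with DMSO control wells; 0% = DMSO wells and 100% = complete loss of bead fluorescence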
RGS8-Gao confirm: RGS8-Galphao interaction regulation, single point confirmation; AID 1836; binding response (% of control), % at 10 µM; 1,700 tested, 3% active; bead-based flow cytometry RGS8-Galphao binding, fluorescence; actives lie on both sides; shares compounds with RGS16-Gao HTS; in the data active = binding response below about 72% or above about 130%; inactive = in between;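 also: Galphao activated as GDP AlF4 complex before binding bead RGS8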
RGS7-Gao single: RGS7-Galphao interaction regulation, single point confirmation | AID 1837 | shares compounds with RGS16-Gao HTS | response (percent of control binding), % at 10 µM | 1,700 tested, 7.8% active | bead-based flow cytometry RGS7-Galphao binding; actives lie on both sides; in the data active = response below about 75% or above about 130%; inactive = in between;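 also: fluorescent Galphao activated with GDP and aluminum fluoride binding bead-coupled RGS7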
RGS16-Gao single: RGS16-Galphao interaction regulation, single point confirmation. shares compounds with RGS16-Gao HTS. bead-based flow cytometry, RGS16-Galphao binding; actives lie on both sides. response (% of control binding), % at 10 µM. 1,700 tested, 4% active. AID 1838; in the data active = response below about 74% or above about 130%; inactive = in between;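 also: Galphao activated as the GDP aluminium fluoride complex binding bead-coupled RGS16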
RGS4-Gao single: RGS4-Galphao interaction regulation, single point confirmation; binding response (% of control), % at 10 µM; shares compounds with RGS16-Gao HTS; 1,700 tested, 4% active; RGS4-Galphao binding, multiplexed bead flow cytometry; actives lie on both sides; AID 1840; in the data active = binding response below about 74% or above about 130%; inactive = in between
RGS19-Gao single: confirmation of regulators of human RGS19-Galphao interaction; shares compounds with RGS16-Gao HTS; bead-based flow cytometry RGS19-Galphao binding; actives lie on both sides; response (percent of control binding), % at 10 µM; 1,700 tested, 5% active; AID 1841; in the data active = response below about 50% or above about 160%; inactive = in between;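 also: 100% = no compound control and 0% = blank background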
Target sequence (P09471 whole entry, looked up): as above
Target sequence (P49795 whole entry, looked up): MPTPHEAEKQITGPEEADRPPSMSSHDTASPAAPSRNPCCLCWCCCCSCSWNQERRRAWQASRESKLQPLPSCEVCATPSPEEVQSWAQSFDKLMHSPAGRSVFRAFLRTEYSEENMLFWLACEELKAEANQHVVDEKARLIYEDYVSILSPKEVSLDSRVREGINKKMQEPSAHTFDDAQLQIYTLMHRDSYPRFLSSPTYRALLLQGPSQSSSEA
* hit, by the source's call; ? = inconclusive; . = no result given; [ ] = remark or other dose. Hits are enriched below; roughly 1.2% of the tested compounds scored in any of these assays. Unless noted, no rule for the calls is given here.

SMILES	RGS16-Gao HTS	RGS4-Gao reg	RGS8-Gao	RGS7-Gao reg	Avidin bead fluor	GSH fluor	Avidin counter	RGS8-Gao confirm	RGS7-Gao single	RGS16-Gao single	RGS4-Gao single	RGS19-Gao single	others
Cc1cc(C(=O)N2CCCC(C(=O)c3ccc4ccccc4c3)C2)n(C)n1 (stereo not drawn)	102.2	99.6	98.6	103.0	12	52	.	.	.	.	.	.
COc1ccc(C(=O)NCc2nnc(SCC(=O)N3CCC(C)CC3)o2)cc1	104.8	100.7	104.4	103.5	26	60	.	.	.	.	.	.
CCCCNC(=O)c1ccc(N2CCC3(CC2)OCCO3)c([N+](=O)[O-])c1	21.1*	94.2	77.8	93.4	9	9	-1.5	92.6	90.9	93.1	91.9	90.7	RGS-Gao=94.2*
COc1ccc2c(=O)c3c(=O)n(Cc4ccco4)c(-c4ccc(C)cc4)nc3oc2c1	88.6	86.3	88.0	88.8	11	26	.	.	.	.	.	.
CC1CCCC(C)N1C(=O)c1cc2ncc(CCCl)cn2n1 (stereo not drawn)	106.9	101.1	103.9	101.1	4	12	.	.	.	.	.	.
C#Cc1ccc([C@H]2C=C(C(=O)NCc3ccccc3)O[C@@H](OCC)[C@@H]2CCCO)cc1	99.9	100.7	102.8	101.0	6	21	.	.	.	.	.	.
Nc1c(Cl)cc(Cl)cc1C(=O)OCC(=O)N1CCCC1	4.0*	11.5*	13.6*	9.7*	-4	43	0.0	107.6	109.3	105.1	106.8	110.5
Cc1cc(C)c2oc(C(=O)Nc3ccc(S(=O)(=O)N4CCCC(C)C4)cc3)cc(=O)c2c1 (stereo not drawn)	146.0	152.5*[activator]	102.7	168.4*[activator]	93*	17	-2.0	103.9	97.5	102.3	103.3	106.5
CCC(=O)NC(=S)NNC(=O)COc1ccc(Br)cc1	97.2	98.7	100.3	89.7	9	9	.	.	.	.	.	.
Cc1ccc(C(=O)NCCc2nc3ccccc3[nH]2)cc1[N+](=O)[O-]	136.7	102.1	108.7	100.1	3	5	.	.	.	.	.	.
CCCn1c(C)cc(C(=O)COC(=O)c2ccc[nH]c2=O)c1C	104.0	97.3	99.7	95.4	9	16	.	.	.	.	.	.
CC(C)(C)c1nc(NCCN2CCOCC2)c2nnn(Cc3ccccc3Cl)c2n1	342.3	128.7	153.1*[activator]	125.2	7	55	10.1	98.5	70.3*	92.0	76.6	84.1	RGS-Gao=128.7*
CC1CCCC(C)N1S(=O)(=O)c1ccc(S(=O)(=O)NCc2ccccc2)cc1 (stereo not drawn)	22.2*	89.8	70.9	92.0	3	22	1.1	95.7	103.4	99.0	98.6	109.5	RGS-Gao=89.8*
O=C(CNC(=O)c1cccs1)N/N=C/c1c[nH]c2ccccc12	-4.2*	2.8*	6.0*	2.4*	-1	8	0.4	105.4	100.0	108.6	102.6	94.4
COC(=O)C1=C(C)NC2=C(C(=O)CC(C)(C)C2)C1c1ccsc1 (stereo not drawn)	17.6*	27.9*	24.9*	25.2*	6	11	1.5	107.6	113.2	109.9	108.7	101.0
CN(C)c1nc(N)nc(N(c2ccccc2)c2ccccc2)n1	98.4	101.4	99.9	100.2	7	18	.	.	.	.	.	.
O=S(=O)(c1ccc(-c2ccon2)s1)N1CCN(c2ccccn2)CC1	86.4	89.0	88.5	?	12	.	.	.	.	.	.	.
O=C(CN(Cc1ccccc1C(F)(F)F)C(=O)CNC(=O)c1ccco1)NC1CCCC1	106.0	112.5	100.7	170.8*[activator]	104*	36	-1.2	101.3	105.9	100.1	101.9	106.6	RGS-Gao=112.5*
CCN1CCN(C(=S)c2ccc(OCC(=O)N3CCOCC3)cc2)CC1	5.2*	8.1*	17.1*	8.8*	-2	20	0.1	107.5	100.1	109.6	102.4	131.7
CCOc1ccccc1N1CC(C(=O)Nc2ccc3c(c2)OCCO3)CC1=O (stereo not drawn)	101.5	98.5	101.2	?	10	12	.	.	.	.	.	.
COc1ccccc1NC(=O)Cn1nnc(-c2ccccc2NC(=O)c2ccco2)n1	.	.	.	.	.	10	-1.0	103.3	103.3	103.0	105.4	101.2
O=S1(=O)CC2N=C(N(Cc3c(F)cccc3Cl)c3ccccc3F)SC2C1 (stereo not drawn)	11.1*	18.8*	16.7*	12.2*	-2	20	1.1	102.4	97.9	104.3	101.9	98.3
Cc1cc(C(=O)CCl)c(C)n1-c1cccc(S(=O)(=O)N2CCOCC2)c1	103.2	105.0	103.4	107.2	9	13	.	.	.	.	.	.
NC(=O)SC/C(=N\S(=O)(=O)c1ccccc1)Nc1ccccc1	418.5*[activator]	349.8*[activator]	118.1	268.1*[activator]	189*	47	1.9	96.7	88.1	99.9	94.0	88.4
O=C(Cc1ccc(Cl)cc1)Nc1ccc(SC(F)F)cc1	102.3	103.0	101.2	109.0	5	4	.	.	.	.	.	.
CCc1ccc(C2CC(c3ccco3)=NN2S(C)(=O)=O)cc1 (stereo not drawn)	.	.	.	.	.	18	-1.3	99.1	105.5	98.2	99.8	92.0
Nc1ccc(C(=O)Nc2cccc(N)c2)cc1	103.7	109.1	105.8	?	5	.	.	.	.	.	.	.
CCOC(=O)/C=C1\SCC(=O)N1CC(=O)Nc1ccc2c(c1)CCC2	103.2	104.4	103.2	98.5	11	26	.	.	.	.	.	.
OCCSc1nc(-c2ccccc2)nc2c1CCC2	15.4*	95.5	80.0	88.8	8	9	0.2	99.7	94.6	100.4	100.4	108.7	RGS-Gao=95.5*
Cc1nc(NCc2ccco2)c2c(C)c(C)sc2n1	93.4	96.0	96.5	90.3	11	25	.	.	.	.	.	.
